The panel holds about 79,000 compounds, 15% with a hit somewhere; the sample as a whole holds those more often. Active and inactive are the calls of the source. Cut-off read from the data, not from the text of the source: active = growth inhibition above about 70%; inactive = the rest.
How the values were obtained:
[1] = NCI Yeast Anticancer Drug Screen. Data for the rad50 strain (AID 155);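 note: 0% = growth of vehicle-only cultures of the same strain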; conditions: S. cerevisiae rad50 strain growth inhibition, active compounds read high
Outline: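 Yeast carrying a defined DNA repair defect were exposed to test compounds, and growth was compared with vehicle-treated controls to give percent inhibition.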

[2] = NCI Yeast Anticancer Drug Screen. Data for the mec2-1 strain (AID 157); conditions: S. cerevisiae mec2-1 strain, active compounds read high
Outline: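 Yeast mec2-1 mutant treated with compound. Readout: growth inhibition vs vehicle controls.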

[3] = NCI Yeast Anticancer Drug Screen. Data for the sgs1 mgt1 strain (AID 161);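 note: 0% = growth of cultures given vehicle only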; conditions: S. cerevisiae sgs1 mgt1 strain, active compounds read high
Outline: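 Mutant yeast exposed to compound; growth scored against vehicle-only wells.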

[4] = NCI Yeast Anticancer Drug Screen. Data for the cln2 rad14 strain (AID 165);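 note: 0% = growth equal to vehicle treated cultures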; conditions: S. cerevisiae cln2 rad14 strain, active compounds read high
Outline: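 cln2 rad14 yeast strain; compound exposure; growth inhibition read vs vehicle controls.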

[5] = NCI Yeast Anticancer Drug Screen. Data for the bub3 strain (AID 167); conditions: S. cerevisiae bub3 mutant strain, active compounds read high
Outline: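 Compounds were applied to a genetically altered yeast strain carrying a cell-cycle control defect. Growth inhibition was scored against vehicle-treated controls.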

[6] = NCI Yeast Anticancer Drug Screen. Data for the mlh1 rad18 strain (AID 175); conditions: S. cerevisiae mlh1 rad18 strain growth inhibition, active compounds read high
Outline: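 Yeast w/ defined DNA-repair lesions; compound exposure; growth vs vehicle controls → % inhibition.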

[7] = at 5.0 µM (retest, dose inferred, filed as 0.5)
[8] = at 50.0 µM (retest, dose inferred, filed as 5.0)

Measured: growth inhibition

CCOC(=O)c1c(SCC#N)n(-c2ccccc2)c(=S)n(-c2ccccc2)c1=O
inactive: [1]; [7] 12% | [1]; [8] 35% | [2]; [7] -7% | [2]; [8] 39% | [3]; [7] -8% | [3]; [8] 48% | [4]; [7] -6% | [5]; [7] 1% | [6]; [7] -11%
active: [1]; at 50.0 µM 80% | [2]; at 50.0 µM 81.2% | [3]; at 50.0 µM 75.3% | [4]; [8] 77% | [4]; at 50.0 µM 78% | [5]; [8] 85% | [5]; at 50.0 µM 88.5% | [6]; [8] 81% | [6]; at 50.0 µM 75.2%

ClCc1ccc2oc3ccccc3c2c1
inactive: [1]; [7] -5% | [1]; [8] 8% | [1]; at 50.0 µM 30% | [2]; [7] 1% | [2]; [8] 0% | [2]; at 50.0 µM 17.1% | [3]; [7] -12% | [3]; [8] -4% | [3]; at 50.0 µM 27.9% | [4]; [7] -1% | [4]; [8] -8% | [4]; at 50.0 µM 43.5% | [5]; [7] 2% | [5]; [8] -7% | [5]; at 50.0 µM -23.6% | [6]; [7] -3% | [6]; [8] 5% | [6]; at 50.0 µM 68.6%

Cc1cc(C)c(Cc2cc(C(C)(C)C)cc(C)c2O)cc1Cc1cc(C(C)(C)C)cc(C)c1O
active: [6]; at 50.0 µM 71%
inactive: [1]; [7] -2% | [1]; [8] 10% | [1]; at 50.0 µM 51.4% | [2]; [7] -5% | [2]; [8] 24% | [2]; at 50.0 µM 49.4% | [3]; [7] 2% | [3]; [8] 27% | [3]; at 50.0 µM 63.6% | [4]; [7] -16% | [4]; [8] 19% | [4]; at 50.0 µM 69.3% | [5]; [7] -4% | [5]; [8] 26% | [5]; at 50.0 µM 49.9% | [6]; [7] 2% | [6]; [8] 33%

Nc1ccc(S(=O)(=O)C23CC4CC(CC(C4)C2)C3)cc1
inactive: [1]; [7] -2% | [2]; [7] -16% | [3]; [7] -3% | [4]; [7] 1% | [5]; [7] 64% | [6]; [7] 13%
active: [1]; [8] 96% | [1]; at 50.0 µM 97.9% | [2]; [8] 98% | [2]; at 50.0 µM 98.8% | [3]; [8] 98% | [3]; at 50.0 µM 97.7% | [4]; [8] 93% | [4]; at 50.0 µM 93.5% | [5]; [8] 98% | [5]; at 50.0 µM 95.8% | [6]; [8] 98% | [6]; at 50.0 µM 97.5%

COc1ccc(C2c3cc4c(cc3OC(N3CCOCC3)C2C)OCO4)c(OC)c1 (configuration not stated)
inactive: [1]; [7] -3% | [2]; [7] -10% | [3]; [7] 2% | [4]; [7] 18% | [5]; [7] 7% | [6]; [7] -26%
active: [1]; [8] 88% | [1]; at 50.0 µM 95.9% | [2]; [8] 95% | [2]; at 50.0 µM 94.9% | [3]; [8] 79% | [3]; at 50.0 µM 80.8% | [4]; [8] 99% | [4]; at 50.0 µM 73.2% | [5]; [8] 98% | [5]; at 50.0 µM 98% | [6]; [8] 96% | [6]; at 50.0 µM 97.4%

C=C(Cl)C(=NC(C)(C)C)Nc1ccccc1Cl
active: [6]; at 50.0 µM 85.8%
inactive: [1]; [7] 21% | [1]; [8] 42% | [1]; at 50.0 µM 66.4% | [2]; [7] 14% | [2]; [8] 35% | [2]; at 50.0 µM 59.5% | [3]; [7] 16% | [3]; [8] 40% | [3]; at 50.0 µM 63.1% | [4]; [7] 31% | [4]; [8] 33% | [4]; at 50.0 µM 50.8% | [5]; [7] 14% | [5]; [8] 32% | [5]; at 50.0 µM 53.2% | [6]; [7] 27% | [6]; [8] 53%

O=c1cccccc1O.O=c1cccccc1O.O=c1cccccc1O.[Ru]
active: [1]; at 50.0 µM 87.5% | [2]; [8] 90% | [2]; at 50.0 µM 96.2% | [3]; [8] 81% | [3]; at 50.0 µM 91.5% | [6]; [8] 81% | [6]; at 50.0 µM 95.1%
inactive: [1]; [7] 29% | [1]; [8] 64% | [2]; [7] 32% | [3]; [7] 49% | [4]; [7] 11% | [4]; [8] 36% | [4]; at 50.0 µM 26.4% | [5]; [7] -11% | [5]; [8] -9% | [5]; at 50.0 µM 15.8% | [6]; [7] 55%

CCOc1ccccc1/C=C1\C=Nc2ccccc21
inactive: [1]; [7] 6% | [1]; [8] -16% | [1]; at 50.0 µM 11.8% | [2]; [7] -16% | [2]; [8] 8% | [2]; at 50.0 µM 16.1% | [3]; [7] -6% | [3]; [8] 0% | [3]; at 50.0 µM 16.2% | [4]; [7] 25% | [4]; [8] 16% | [4]; at 50.0 µM 7.65% | [5]; [7] 8% | [5]; [8] 15% | [5]; at 50.0 µM 24.7% | [6]; [7] -10% | [6]; [8] -17% | [6]; at 50.0 µM 6.35%

Cc1[nH]nc(C(=O)N/N=C/c2cccs2)c1N=NN(C)C
active: [1]; [7] 73% | [1]; [8] 96% | [1]; at 50.0 µM 97.2% | [2]; [8] 98% | [2]; at 50.0 µM 82.9% | [3]; [8] 73% | [3]; at 50.0 µM 97% | [4]; [8] 96% | [4]; at 50.0 µM 99.3% | [5]; [8] 95% | [5]; at 50.0 µM 87.6% | [6]; [7] 80% | [6]; [8] 98% | [6]; at 50.0 µM 99%
inactive: [2]; [7] 15% | [3]; [7] 19% | [4]; [7] -3% | [5]; [7] -1%
